Records with an inconclusive call do not appear. Calls of active or inactive are those of the source. The call rests on the fitted dose curve; in most records, active means well fitted inhibition curve with a large enough effect; inconclusive means small, poorly fitted or top-dose-only effect; inactive means no such curve, though single readings can be large or run the other way.
Target: Retinaldehyde dehydrogenase 3 (Homo sapiens) (UniProt P47895)
Assay: qHTS for Inhibitors of the Aldehyde Dehydrogenase Family (ALDH1A3) Primary screen (AID 2061315);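 further: plate controls were DMSO vehicle for no effect and reference inhibitor for full effect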
Details: ALDH inhibition qHTS; series mostly up to 56 µM; activity change, negative = inhibition: at the top concentration

| Structure (SMILES) | activity change, negative = inhibition |
| --- | --- |
| Nc1nc2c(ncn2C2OC3COP(=O)(O)OC3C2O)c(=O)[nH]1 (stereo not drawn) | -8.76% (inactive) |
| Cc1ccsc1CNc1ncnc2ccc(-c3c(C)noc3C)cc12 | 0.831% (inactive) |
| CCNC(=O)c1ccc(-c2ccc3ncnc(NCc4nccs4)c3c2)o1 | -10.5% (inactive) |
| O=C(Nc1nc(-c2ccccc2)cs1)c1ccncc1NS(=O)(=O)c1ccc2c(c1)CCC2 | 13.9% (inactive) |
| CC(=O)Nc1oc(-c2cccc3ccccc23)nc1C#N | 1.5% (inactive) |
| CCOc1ccc(C(=O)Nc2ccc(-c3nc4ccccc4[nH]3)cc2)cc1[N+](=O)[O-] | 7.27% (inactive) |
| COC(=O)c1nc(Nc2cc(F)cc(F)c2)nc(NC2CCCC2)n1 | 14% (inactive) |
| CC(=O)Nc1ccc(NC(=O)c2cnn3c(C)cc(C)nc23)cc1 | 3.39% (inactive) |
| Nc1ccc(C(=O)Nc2ccc(-c3nc4ccccc4[nH]3)cc2)cc1Cl | -7.44% (inactive) |
| COc1ccc(CC(=O)Nc2ccc(S(=O)(=O)Nc3cc(C)on3)cc2)cc1OC | 4.13% (inactive) |
| N#Cc1cnc(NS(=O)(=O)c2ccc(NC(=O)Cc3ccc(F)c(Cl)c3)cc2)s1 | 13.1% (inactive) |
| FC(F)(F)c1ccccc1-c1nc2c(c(NCc3ccc(-c4cccnc4)cc3)n1)CCC2 | -6.23% (inactive) |
| COc1ccc(C[C@H](N)C(=O)N[C@@H]2[C@H](O)[C@H](n3cnc4c(N(C)C)ncnc43)O[C@@H]2CO)cc1 | -26.1% (inactive) |
| COc1ccc(NS(=O)(=O)c2ccc3c(c2)CCC(=O)N3)cc1 | -4.53% (inactive) |
| NC(=O)C1CCN(c2nc(-c3cccc(N)c3)cs2)CC1 | -12% (inactive) |
| Cc1cc(NS(=O)(=O)Cc2ccc(NC(=O)Cc3ccc(Cl)c(Cl)c3)cc2)no1 | -2.43% (inactive) |
| Nc1ccc2c(c1)C(=O)NS2(=O)=O | 0.971% (inactive) |
| CCCn1c(-c2ccc(F)cc2)nc2c(NCCCN(C)C)nc(C)nc21 | -1.78% (inactive) |
| COC(=O)Nc1sc2c(c1C(N)=O)CCCC2 | -11.9% (inactive) |
| Cc1ccc(S(=O)(=O)Nc2cnccc2C(=O)Nc2ccc3ccccc3c2)cc1 | 4.2% (inactive) |
| Cc1cc2c(s1)c1cnn(Cc3ccc(SC(F)(F)F)cc3)c(=O)c1n2C | 16.2% (inactive) |
| O=C(OCC#CCSc1nnc(-c2cccc3ccccc23)o1)C1CCCC1 | 12.3% (inactive) |
| O=C(CCc1ccccc1Br)NCCc1nc2ccccc2[nH]1 | 7.7% (inactive) |

Reference: PubChem BioAssay (NCATS)
